Measurements from PubChem BioAssay.
Values joined by “and” are separate entries in the source; they are usually repeats but may differ in a detail not shown here. Identical values can stand only once. A structure can be active in one record and inactive in another. Active and inactive are the calls of the source. Unless noted, how the calls were made is not given here.

Legend:
[1] = glutamate transport activators, MN-1 cells, MN-1 cell line (AID 1612); conditions: MN-1 motor neuron cells, stronger effect = higher value;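 further: tested at 1 µM final; 0% = mean of DMSO vehicle wells on each plate; positive means more glutamate uptake than control and negative means less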
[2] = 75Q-TubH aggregate inhibition, S. cerevisiae, yeast (AID 1616); conditions: S. cerevisiae 75Q-TubH polyglutamine aggregation suppression; stronger effect = higher value
[3] = compounds altering viability of human ES cells (AID 493140); conditions: human embryonic stem cell survival screen; stronger effect = higher value;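 further: cells exposed to compounds for four days before counting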
[4] = P. berghei load reduction in hepatocytes – cell-based, HepG2, luciferase luminescence, HepG2 viability, primary screen (AID 624349; in the data active means parasite load remaining mostly below about 12%, no sharp cut-off; inactive means mostly above about 10%;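 further: 100% = mean of DMSO negative control wells on the same plate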); conditions: P. berghei liver stage in HepG2, luciferase luminescence, concentration not given here; parasite load remaining: stronger effect = lower value; viability: measured here: HepG2 viability without parasites
[5] = Wnt pathway potentiators raising nuclear beta-catenin – imaging, WNT3A-conditioned medium, mouse C2C12, NPC library, primary screen (AID 1117326; in the data active means nuclear beta-catenin stimulation mostly above about 4.2%, no sharp cut-off; inactive means mostly below about 10%); conditions: stronger effect = higher value
[6] = compounds altering circadian rhythm period length – cell-based, LOPAC library, luminescence reporter (AID 2774); conditions: circadian reporter cells, at 7 µM, actives lie on both sides;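 further: values are relative to mean of DMSO wells on each plate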
[7] = tested on: Hepatitis C virus NS3 helicase; test: blockers of NS3h binding to ssDNA – biochemical, fluorescence polarization, LOPAC1280 library, primary screen (AID 687035; in the data active means inhibition above about 37%); conditions: Purified HCV NS3 helicase, Cy5-dT15 ssDNA binding fluorescence polarization; stronger effect = higher value; concentration not given here
[8] = compounds altering Cy5-DNA-NS3h complex signal – biochemical, LOPAC1280, artefact control for HCV NS3 helicase inhibitor project (AID 687037); conditions: Cy5-DNA-NS3h complex fluorescence interference counterscreen
[9] = signal quenchers or enhancers, Cy5 substrate/SSB – biochemical, NIH Clinical Collection, E. coli SSB, artefact control for HCV NS3 helicase inhibitor project (AID 743268); conditions: Cy5-oligo bound E. coli SSB, fluorescence interference
[10] = tested on: Hepatitis C virus NS3 helicase; test: blockers of NS3h binding to DNA – biochemical, fluorescence polarization, NIH Clinical Collection, primary screen (AID 743270); conditions: NS3 helicase binding to Cy5-dT15 DNA, stronger effect = higher value, concentration not given here
[11] = target: Single-stranded DNA-binding protein (Escherichia coli (strain K12)) (UniProt P0AGE0); test: SSB-ssDNA binding inhibitors – biochemical, fluorescence polarization, NIH Clinical Collection, counter-screen for HCV NS3 helicase inhibitor project (AID 743271; in the data active means inhibition above about 28%); conditions: E. coli SSB-DNA binding, stronger effect = higher value, concentration not given here
[12] = compounds distorting NS3 helicase fluorescence signal – biochemical, NIH Clinical Collection, artefact control for HCV NS3 helicase inhibitor project (AID 743272); conditions: fluorescence interference counterscreen, HCV NS3 helicase assay; stronger effect = lower value;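 further: HCV NS3 helicase with a Cy5 labelled single stranded DNA probe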
[13] = tested on: Neuropilin-2 / VEGF-C interaction (human); test: small molecules blocking Neuropilin-2/VEGF-C interaction – biochemical, microplate binding format, z-score (AID 743281); conditions: microplate NRP2/VEGF-C binding assay; stronger effect = lower value
[14] = GFP-Q80 aggregate reduction, neuronal-like cells, cell-based, NGF-treated PC12, GFPQ80 (AID 1614); conditions: PC12 NGF-treated GFP-polyQ80 inclusion reduction;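 further: lower means fewer inclusions and 0 means no inclusions at all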

SMILES	glutamate uptake change [1]	aggregation suppression score [2]	survival [3]	parasite load remaining [4]	viability [4]	nuclear beta-catenin stimulation ([5]; at 10 µM)	nuclear beta-catenin stimulation ([5]; stimulation, at 2 µM)	period change [6]	inhibition [7]	fluorescence ratio (interference) [8]	fluorescence ratio [9]	inhibition [10]	inhibition [11]	fluorescence ratio [12]	z-score [13]	inclusion score [14]
CC(Cc1cccc(C(F)(F)F)c1)NCCOC(=O)c1ccccc1 (stereo not given)	15.6%	1.08	2.5 (inactive)	112% (inactive) and 111% (inactive) and 72.4% (inactive)	102% and 77% and 73.5%	2.3% (inactive)	3.6%									
CN1CCN(CCCN2c3ccccc3Sc3ccc(Cl)cc32)CC1	0%	1.34	1.75 (inactive)			19.8% (inactive)	0.2%	0.055 h (inactive)	-3% (inactive)	1 (inactive)	0.78 (active)	-1.19% (inactive)	9.14% (inactive)	0.71 (active)	0.742 (inactive)	
CN1CCN2c3ccccc3Cc3ccccc3C2C1 (stereo not given)	12.1%	1.3	11.2 (inactive)	78.7% (inactive) and 106% (inactive) and 104% (inactive)		0.3% (inactive)	-0.9%	0.145 h (inactive)	-3% (inactive)	0.9 (inactive)						
O=C1c2cccc(O)c2C(=O)c2c(O)cccc21	-10.8%	0.219		32.6% (inactive)	96.2%	-0.6% (inactive)	8.2%									2
CCOC(=O)C(C)(C)Oc1ccc(Cl)cc1	-11.1% and 6.19%	0.624 and 0.92	82.4 (inactive)	56.5% (inactive) and 51.6% (inactive)	100% and 144%	0% (inactive)	1.6%	-0.13 h (inactive)	-5% (inactive)	1 (inactive)						
Clc1ccccc1C(c1ccccc1)(c1ccccc1)n1ccnc1	-22.9%	0.0931	29.8 (inactive)			1.1% (inactive)	1.7%	0.01 h (inactive)	-2% (inactive)	1 (inactive)	0.9 (inactive)	5.94% (inactive)	6.83% (inactive)	0.9 (inactive)	0.266 (inactive)	
COc1ccc(CCN2CCC(Nc3nc4ccccc4n3Cc3ccc(F)cc3)CC2)cc1	31.2%	1.26	1.58 (inactive)			-1.3% (inactive)	3.9%									
NC(=O)c1ccccc1O	8.07%	1.02		47.6% (inactive) and 47.5% (inactive)	78.6% and 92.9%	0.9% (inactive)	0.5%									2
Fc1ccc(C(c2ccc(F)cc2)N2CCN(C/C=C/c3ccccc3)CC2)cc1	9.47%	1.1	3.67 (inactive)			1.1% (inactive)	-2.5%	-0.2 h (inactive)	-1% (inactive)	1 (inactive)						
CCCCOc1ccc(C(=O)CCN2CCCCC2)cc1	1.68%	1.27	4.92 (inactive)			1.2% (inactive)	-0.2%									
CN(C)CCCN1c2ccccc2Sc2ccccc21	20.4%	1.03	1.08 (inactive)	72.2% (inactive) and 44.2% (inactive) and 20.3% (inactive)	85.1% and 62.8% and 90.9%	2.1% (inactive)	1.6%	-0.355 h (inactive)	-9% (inactive)	0.9 (inactive)						
COC(=O)[C@H]1[C@H]2C[C@@H]3c4[nH]c5cc(OC)ccc5c4CCN3C[C@H]2C[C@@H](OC(=O)c2cc(OC)c(OC)c(OC)c2)[C@@H]1OC	4.63%	1.07	6.17 (inactive)	23.5% (inactive) and 21.7% (inactive) and 13.3% (active)	102% and 74.9% and 89.3%	1.8% (inactive)	2.2%	0.165 h (inactive)	-4% (inactive)	1 (inactive)						
CCCCOc1cc(C(=O)NCCN(CC)CC)c2ccccc2n1	-13.8%	1.32	7.17 (inactive)			5.7% (inactive)	1.8%									
CN(C)CCCN1c2ccccc2Sc2ccc(C(F)(F)F)cc21	10.7%	1.05	5.42 (inactive)			41.9% (active)	3.5%	-0.13 h (inactive)	-5% (inactive)	1 (inactive)						
Cc1ccc(C(C)C)cc2c(C)ccc1-2	4.08%	-1.39				-1.2% (inactive)	0.2%									
Cc1nc2sccn2c(=O)c1CCN1CCC(=C(c2ccc(F)cc2)c2ccc(F)cc2)CC1	29.6%	1.39		16.8% (inactive)	91.8%	13.4% (inactive)	4.3%	0.08 h (inactive)	0% (inactive)	0.9 (inactive)						
CSc1ccc2c(c1)C(N1CCN(C)CC1)Cc1ccccc1S2 (stereo not given)	5.12%	1.18	1.5 (inactive)	74.1% (inactive) and 71.4% (inactive) and 63.7% (inactive)	72.2% and 69.9% and 104%	61.9% (active)	1.4%	0.085 h (inactive)	-5% (inactive)	0.9 (inactive)						
Cc1cc(N)c2ccccc2[n+]1CCCCCCCCCC[n+]1c(C)cc(N)c2ccccc21	12.9%	0.0487	0.167 (inactive)	4.91% (inactive) and -3.56% (inactive) and 27.5% (inactive)	97.2% and 73.1% and 69.2%	25% (inactive)	-0.1%	0.12 h (inactive)	2% (inactive)	0.9 (inactive)						
